Assay results reported in PubChem BioAssay (Tox21).
Records with an inconclusive call do not appear. Where a call stands in place of a potency, no number is given. The source made the active and inactive calls. Calls come from the whole dose curve; as a rule, active = well fitted cell-killing curve with a large enough effect in the repeat runs; inconclusive = weak or mixed curves, or effect the other way; inactive = flat fitted curve, though single readings scatter.

Test: qHTS assay to identify small molecule agonists of the constitutive androstane receptor (CAR) signaling pathway - cell viability counter screen (AID 1224836)
Details: HepG2-CYP2B6-hCAR viability, CellTiter-Fluor, 23 h, PK11195 added to every well; series mostly up to 92.4 µM
Summary of the method: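 Using CellTiter-Fluor, viability of HepG2 cells harbouring hCAR and CYP2B6-2.2kb was measured following 23 h incubation with a 15-concentration compound series plus PK11195 (0.75 uM final).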
Note: nearly all actives have a fitted effect of over 45% in size.

Compound	Potency
COC(=O)NC(=S)Nc1ccccc1NC(=S)NC(=O)OC	inactive
CCCCN(CCCC)SN(C)C(=O)Oc1cccc2c1OC(C)(C)C2	inactive
O=[N+]([O-])c1ccccc1	inactive
C=CC(N)=O	inactive
CCC12COCN1COC2	inactive
Clc1ccccc1Cl	inactive
CNC(=O)Oc1ccccc1OC(C)C	inactive
CCCN(CCC)c1c([N+](=O)[O-])cc(C(F)(F)F)cc1[N+](=O)[O-]	inactive
COP(N)(=O)SC (stereo not given)	inactive
COC(=O)NS(=O)(=O)c1ccc(N)cc1	inactive
CN1C(=O)CN=C(c2ccccc2)c2cc(Cl)ccc21	inactive
O=C1CCCN1	inactive
Cc1ccc(N)cc1N	inactive
OC(O)C(Cl)(Cl)Cl	inactive
CN(C)CCO	inactive
O=c1[nH]c2ccccc2c(=O)o1	inactive
CC(C)OC(=O)Nc1ccccc1	inactive
CON(C)C(=O)Nc1ccc(Cl)c(Cl)c1	inactive
Nc1ccc(Oc2ccc(N)cc2)cc1	inactive
O=c1n(Cl)c(=O)n(Cl)c(=O)n1Cl	inactive
CCOP(OCC)OCC	inactive
Clc1ccc(Cl)cc1	inactive
CC(C)(C)OOC(=O)c1ccccc1	inactive
COc1ccc2c3c1O[C@H]1[C@@H](O)C=C[C@H]4[C@@H](C2)N(C)CC[C@@]341	inactive
CCCC1COC(Cn2cncn2)(c2ccc(Cl)cc2Cl)O1 (stereo not given)	inactive

Test: qHTS assay to identify small molecule antagonists of the constitutive androstane receptor (CAR) signaling pathway - cell viability counter screen (AID 1224837)
Details: HepG2-CYP2B6-hCAR viability, CellTiter-Fluor, 23 h, co-treated with 50 nM CITCO; series mostly up to 92.4 µM
Summary of the method: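 CITCO at 50 nM final was added alongside compounds (15 concentrations) to double-stable hCAR/CYP2B6-2.2kb HepG2 cells. Following 23 hr at 37 C, cell viability was quantified by CellTiter-Fluor fluorescence intensity.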

Compound	Potency
[N-]=[N+]=[N-]	inactive
Cc1[nH]c(=O)n(C(C)(C)C)c(=O)c1Cl	inactive
COC(=O)NC(=S)Nc1ccccc1NC(=S)NC(=O)OC	inactive
CCCCN(CCCC)SN(C)C(=O)Oc1cccc2c1OC(C)(C)C2	inactive
O=[N+]([O-])c1ccccc1	inactive
C=CC(N)=O	inactive
c1ccc2c(c1)Oc1ccccc1O2	inactive
c1ccc(-c2ccccc2)cc1	inactive
CCC12COCN1COC2	inactive
Clc1ccccc1Cl	inactive
CNC(=O)Oc1ccccc1OC(C)C	inactive
CC1OC(C)OC(C)O1 (stereo not given)	inactive
CCCN(CCC)c1c([N+](=O)[O-])cc(C(F)(F)F)cc1[N+](=O)[O-]	inactive
COP(N)(=O)SC (stereo not given)	inactive
COC(=O)NS(=O)(=O)c1ccc(N)cc1	inactive
CN1C(=O)CN=C(c2ccccc2)c2cc(Cl)ccc21	inactive
CC(Oc1ccc(Cl)cc1Cl)C(=O)O (stereo not given)	inactive
O=C1CCCN1	inactive

Compound	Potency
CN(N=O)c1ccccc1	inactive
Cc1ccc(N)cc1N	inactive
Nc1ccc(Br)cc1	inactive
OC(O)C(Cl)(Cl)Cl	inactive
CCCCN(CC)C(=O)SCCC	inactive
C=C(C)CCl	inactive
CN(C)CCO	inactive
O=c1[nH]c2ccccc2c(=O)o1	inactive
CC(C)OC(=O)Nc1ccccc1	inactive
CON(C)C(=O)Nc1ccc(Cl)c(Cl)c1	inactive
Nc1ccc(Oc2ccc(N)cc2)cc1	inactive
O=c1n(Cl)c(=O)n(Cl)c(=O)n1Cl	inactive
CCOP(OCC)OCC	inactive
Clc1ccc(Cl)cc1	inactive
CC(C)(C)OOC(=O)c1ccccc1	inactive
COc1ccc2c3c1O[C@H]1[C@@H](O)C=C[C@H]4[C@@H](C2)N(C)CC[C@@]341	inactive
CC(=O)C=C(C)C	inactive
